For some assays here: Entries with a potency or affinity are not part of this list. Calls of active or inactive are those of the source. Unless noted, cut-off not given; nearly all actives show IC50 up to about 0.98 µM.

System in one test: not listed separately
As to the kind of experiment: inhibition of 3D7 malaria parasite growth – strain 3D7 (AID 2306; call rule not given here;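 further: 0% = DMSO wells and 100% = chloroquine plus artemisinin control wells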). To be noted: P. falciparum 3D7 erythrocytic growth, LDH absorbance, 72 h; at 2 µM; hits give high values.
Consider `CCCCOc1ccc(CNCCCCCCNCc2ccc(OCCCC)c3ccccc23)c2ccccc12`, for which the growth inhibition is 81% (active).
As for `O=C(Nc1ccc(-c2nc3ccccc3[nH]2)cc1)c1cccc(S(=O)(=O)N2CCOCC2)c1`, the growth inhibition is 89% (active).
On the same count and under the same terms, the result for `COc1ccc(NC(=O)[C@H](CC(C)C)Nc2cc(C)nc(NCCc3cccs3)n2)cc1` reads 100% (active); that for `O=C(NCCCCCCNCc1ccc(-c2ccccc2)cc1)Nc1ccc(Cl)c(Cl)c1`, 90% (active); that for `O=C(Nc1ccc(-c2ccccc2)cc1)Nc1cccc(Cn2nc(Cl)c(N3CCNCC3)cc2=O)c1`, 102% (active).
On the same count and under the same terms, for `COc1cccc(C2CCN(CCN3CCC(NC(=O)c4ccc(-c5ccc(Cl)cc5)cc4)CC3)CC2)c1` the value was 93% (active); for `COc1ccc2nc(-c3cccc(C)n3)nc(Nc3ccncc3)c2c1`, 101% (active).
`Cc1nc2c(c(C)nn2C(C)(C)C)c(C)c1CCC(=O)Nc1ccc(CN2CCCC2)cc1`: the growth inhibition was 89% (active).
With `CCCSc1nc2c(c(=O)n1Cc1ccco1)C1(CCCCC1)Cc1ccccc1-2`, the growth inhibition is 100% (active).
Same read-out and setting: for `CN(C)CCOc1cc(NC(=O)Nc2ccc3c(c2)CCCC3=O)ccc1I` the value was 94% (active).
For `Nc1c2ccccc2nc2ccc(-c3ccccc3)cc12`, the growth inhibition was 101% (active).
Same read-out and setting: for `CN1CCC(NCc2ccc(-c3cccc(S(=O)(=O)NCCc4ccccn4)c3)cc2)CC1` the value was 84% (active); for `Cc1ccc2sc(N(CCCn3ccnc3)C(=O)c3ccco3)nc2c1C`, 93% (active); for `Cc1ccc(-c2cc3nc4c(c(NCCCn5ccnc5)n3n2)CCC4)cc1`, 94% (active).
On to `O=S(=O)(c1ccccc1)C1CC1`, for which the growth inhibition was 89% (active).
On the same count and under the same terms, the result for `CCCCCCc1ncc(-c2cc3cc(O)c(-c4ccccc4)cc3oc2=O)s1` reads 90% (active); that for `Cc1cc(N[C@@H](Cc2ccccc2)C(=O)NCCc2ccccc2)nc(NCCc2cccs2)n1`, 99% (active); that for `COc1ccc(Nc2nccc(N3CCC(NC(=O)Nc4cccc(C(C)=O)c4)C3)n2)cc1` (stereo not given), 98% (active).
Same read-out and setting: the result for `O=C(Nc1ccc(Cl)c(Cl)c1)C1CCC(=O)N1[C@@H](Cc1ccccc1)C(=O)NCCc1ccc(Cl)cc1` (stereo not given in full) reads 95% (active); that for `CC(C)(C)OC(=O)/C=C(\C(=O)OCc1ccc([N+](=O)[O-])cc1)c1csc(NC(c2ccccc2)(c2ccccc2)c2ccccc2)n1`, 96% (active).
Still for that read-out and setting: for `COC(=O)c1sc(-c2ccc(Cl)cc2)cc1N(CCCN1CCC(N2CCCCC2)CC1)S(=O)(=O)c1ccc(C)cc1` the value was 103% (active); for `CN1C(=C2SC(=Nc3ccc4ncccc4c3)N(Cc3ccccc3)C2=O)Sc2ccc(Cl)cc21`, 99% (active); for `N#Cc1cccc(NC(=O)NC2CCN(CCCCCNC(=O)[C@@H]3C[C@H]3c3ccc(Cl)c(Cl)c3)CC2)c1`, 102% (active).
For the molecule `CC(C)(C)COc1ccc2c(N)n[nH]c2c1`, the growth inhibition was 90% (active).
The same measure, in the same setting: the result for `COc1cc(NC2CCCC(NCc3cn(S(=O)(=O)c4ccccc4)c4ccccc34)C2)nc2ccccc12` (stereo not given) reads 100% (active); that for `CN(C)CCNC(=O)c1cc2c(-c3ccc(Cl)cc3)nn(C)c2s1`, 98% (active); that for `O=[N+]([O-])c1ccc(Oc2ccccc2CNCC2CCN(CC3CCCCC3)CC2)cc1`, 89% (active).
Same read-out and setting: for `COc1cc2nc(NCCc3ccccc3)nc(N(C)Cc3ccccc3)c2cc1OC` the value was 96% (active); for `COc1ccc2nc(C)cc(NN=Cc3ccc(Cl)cc3)c2c1`, 100% (active); for `CN(C)CCOc1ccc(NC(=O)Nc2ccnc3c(Br)cccc23)cc1Cl`, 97% (active).
Still for that read-out and setting: for `COc1cc(-c2nc(-c3ccccc3)c(-c3ccc(C(=O)c4ccc(F)cc4)cc3)[nH]2)cc(OC)c1O` the value was 101% (active); for `O=C(/C=C/c1ccc(Cl)c(Cl)c1)NCCCCCN1CCC(c2[nH]nc(-c3ccccc3)c2Br)CC1`, 95% (active); for `c1ccc(CN2CCN(c3cc(-c4cncc(-c5ccccc5)c4)nc(-c4ccccc4)n3)CC2)cc1`, 88% (active).
For `Cc1ccc(-n2cc(CNCCc3ncc(C)[nH]3)c(-c3ccc(F)cc3)n2)cc1`, the growth inhibition was 86% (active).
Same read-out and setting: the result for `Cc1cc(C(=O)Nc2ccc(C)c(-c3nc(N(C(=O)c4ccc(F)c(C)c4)C4CCNCC4)nc4c3ccc(=O)n4-c3c(F)cccc3F)c2)ccc1F` reads 99% (active); that for `CCC(O)(C#Cc1c(C)nc(N)nc1N)CC`, 97% (active).
Same read-out and setting: for `COc1ccc(CC(=O)NC2CCN(c3ccnc4cc(Cl)ccc34)C2)cc1` (stereo not given) the value was 101% (active); for `O=C(Nc1ccc(Cl)cc1)N[C@H]1CCN(Cc2ccc(OCCCN3CCCCC3)cc2)C1`, 103% (active).
In the case of `O=C(C=Cc1ccc(-c2nc3ccccc3[nH]2)cc1)NC1CCN(Cc2ccccc2)CC1`, the growth inhibition is 99% (active).
Same read-out and setting: for `Nc1c2c(nc3ccc(C(=O)Nc4ccccc4)cc13)CCCC2` the value was 100% (active).

The next test deals with Calcium-dependent protein kinase 1 (Plasmodium falciparum (isolate 3D7)) (UniProt P62344). Briefly: PfCDPK1 kinase inhibitors, biochemical, TCAMS library (AID 1159585).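 Further: inhibitors leave more ATP so luminescence rises with inhibition.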 The settings on record: recombinant PfCDPK1, Kinase-Glo ATP depletion luminescence.
Sequence of Calcium-dependent protein kinase 1 (Plasmodium falciparum (isolate 3D7)) (P62344 whole entry, looked up): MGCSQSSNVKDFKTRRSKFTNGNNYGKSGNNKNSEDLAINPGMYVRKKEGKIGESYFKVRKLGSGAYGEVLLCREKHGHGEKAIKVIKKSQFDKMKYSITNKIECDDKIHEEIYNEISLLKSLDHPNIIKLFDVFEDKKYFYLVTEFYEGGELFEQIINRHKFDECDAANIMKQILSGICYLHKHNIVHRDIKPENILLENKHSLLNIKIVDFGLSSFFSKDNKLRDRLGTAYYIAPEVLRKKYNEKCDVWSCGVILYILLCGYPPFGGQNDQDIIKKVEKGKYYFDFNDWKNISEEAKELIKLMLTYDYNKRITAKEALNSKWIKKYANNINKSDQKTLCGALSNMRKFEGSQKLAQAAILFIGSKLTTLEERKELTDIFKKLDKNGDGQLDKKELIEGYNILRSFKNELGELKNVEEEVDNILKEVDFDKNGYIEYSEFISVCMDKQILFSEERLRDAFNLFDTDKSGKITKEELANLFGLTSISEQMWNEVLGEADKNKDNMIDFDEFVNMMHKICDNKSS
Turning to `CCCCOc1ccc(CNCCCCCCNCc2ccc(OCCCC)c3ccccc23)c2ccccc12`, the result was inactive.
The same measure, in the same setting: for `O=C(Nc1ccc(-c2nc3ccccc3[nH]2)cc1)c1cccc(S(=O)(=O)N2CCOCC2)c1` the value was “inactive”; for `COc1ccc(NC(=O)[C@H](CC(C)C)Nc2cc(C)nc(NCCc3cccs3)n2)cc1`, “inactive”.
Same read-out and setting: for `O=C(NCCCCCCNCc1ccc(-c2ccccc2)cc1)Nc1ccc(Cl)c(Cl)c1` the value was “inactive”; for `O=C(Nc1ccc(-c2ccccc2)cc1)Nc1cccc(Cn2nc(Cl)c(N3CCNCC3)cc2=O)c1`, “inactive”.
Consider `COc1cccc(C2CCN(CCN3CCC(NC(=O)c4ccc(-c5ccc(Cl)cc5)cc4)CC3)CC2)c1`, for which the result was inactive.
On the same count and under the same terms, for `COc1ccc2nc(-c3cccc(C)n3)nc(Nc3ccncc3)c2c1` the value was “inactive”; for `Cc1nc2c(c(C)nn2C(C)(C)C)c(C)c1CCC(=O)Nc1ccc(CN2CCCC2)cc1`, “inactive”; for `CCCSc1nc2c(c(=O)n1Cc1ccco1)C1(CCCCC1)Cc1ccccc1-2`, “inactive”.
On the same count and under the same terms, for `CN(C)CCOc1cc(NC(=O)Nc2ccc3c(c2)CCCC3=O)ccc1I` the value was “inactive”; for `Nc1c2ccccc2nc2ccc(-c3ccccc3)cc12`, “inactive”.
Still for that read-out and setting: for `CN1CCC(NCc2ccc(-c3cccc(S(=O)(=O)NCCc4ccccn4)c3)cc2)CC1` the value was “inactive”; for `Cc1ccc2sc(N(CCCn3ccnc3)C(=O)c3ccco3)nc2c1C`, “inactive”; for `Cc1ccc(-c2cc3nc4c(c(NCCCn5ccnc5)n3n2)CCC4)cc1`, “inactive”.
With `O=S(=O)(c1ccccc1)C1CC1`, the outcome was inactive.
On the same count and under the same terms, for `CCCCCCc1ncc(-c2cc3cc(O)c(-c4ccccc4)cc3oc2=O)s1` the value was “inactive”; for `Cc1cc(N[C@@H](Cc2ccccc2)C(=O)NCCc2ccccc2)nc(NCCc2cccs2)n1`, “inactive”.
The same measure, in the same setting: for `COc1ccc(Nc2nccc(N3CCC(NC(=O)Nc4cccc(C(C)=O)c4)C3)n2)cc1` (stereo not given) the value was “inactive”; for `O=C(Nc1ccc(Cl)c(Cl)c1)C1CCC(=O)N1[C@@H](Cc1ccccc1)C(=O)NCCc1ccc(Cl)cc1` (stereo not given in full), “inactive”.
Still for that read-out and setting: for `CC(C)(C)OC(=O)/C=C(\C(=O)OCc1ccc([N+](=O)[O-])cc1)c1csc(NC(c2ccccc2)(c2ccccc2)c2ccccc2)n1` the value was “inactive”; for `COC(=O)c1sc(-c2ccc(Cl)cc2)cc1N(CCCN1CCC(N2CCCCC2)CC1)S(=O)(=O)c1ccc(C)cc1`, “inactive”; for `CN1C(=C2SC(=Nc3ccc4ncccc4c3)N(Cc3ccccc3)C2=O)Sc2ccc(Cl)cc21`, “inactive”.
Consider `N#Cc1cccc(NC(=O)NC2CCN(CCCCCNC(=O)[C@@H]3C[C@H]3c3ccc(Cl)c(Cl)c3)CC2)c1`, for which the outcome was inactive.
Still for that read-out and setting: for `CC(C)(C)COc1ccc2c(N)n[nH]c2c1` the value was “inactive”; for `COc1cc(NC2CCCC(NCc3cn(S(=O)(=O)c4ccccc4)c4ccccc34)C2)nc2ccccc12` (stereo not given), “inactive”; for `CN(C)CCNC(=O)c1cc2c(-c3ccc(Cl)cc3)nn(C)c2s1`, “inactive”.
Still for that read-out and setting: for `O=[N+]([O-])c1ccc(Oc2ccccc2CNCC2CCN(CC3CCCCC3)CC2)cc1` the value was “inactive”; for `COc1cc2nc(NCCc3ccccc3)nc(N(C)Cc3ccccc3)c2cc1OC`, “inactive”.
Same read-out and setting: the result for `COc1ccc2nc(C)cc(NN=Cc3ccc(Cl)cc3)c2c1` reads “inactive”.
In the case of `CN(C)CCOc1ccc(NC(=O)Nc2ccnc3c(Br)cccc23)cc1Cl`, the result was inactive.
Same read-out and setting: for `COc1cc(-c2nc(-c3ccccc3)c(-c3ccc(C(=O)c4ccc(F)cc4)cc3)[nH]2)cc(OC)c1O` the value was “inactive”; for `O=C(/C=C/c1ccc(Cl)c(Cl)c1)NCCCCCN1CCC(c2[nH]nc(-c3ccccc3)c2Br)CC1`, “inactive”; for `c1ccc(CN2CCN(c3cc(-c4cncc(-c5ccccc5)c4)nc(-c4ccccc4)n3)CC2)cc1`, “inactive”.
`Cc1ccc(-n2cc(CNCCc3ncc(C)[nH]3)c(-c3ccc(F)cc3)n2)cc1`: the result was inactive.
Same read-out and setting: the result for `Cc1cc(C(=O)Nc2ccc(C)c(-c3nc(N(C(=O)c4ccc(F)c(C)c4)C4CCNCC4)nc4c3ccc(=O)n4-c3c(F)cccc3F)c2)ccc1F` reads “inactive”; that for `CCC(O)(C#Cc1c(C)nc(N)nc1N)CC`, “inactive”; that for `COc1ccc(CC(=O)NC2CCN(c3ccnc4cc(Cl)ccc34)C2)cc1` (stereo not given), “inactive”.
Regarding `O=C(Nc1ccc(Cl)cc1)N[C@H]1CCN(Cc2ccc(OCCCN3CCCCC3)cc2)C1`, the result was inactive.
Regarding `O=C(C=Cc1ccc(-c2nc3ccccc3[nH]2)cc1)NC1CCN(Cc2ccccc2)CC1`, the outcome was inactive.
As for `Nc1c2c(nc3ccc(C(=O)Nc4ccccc4)cc13)CCCC2`, the outcome was inactive.

The record behind these values is PubChem BioAssay.
